# Where “and” joins values, the source holds several entries; their conditions need not be identical. Equal entries are not always repeated. Records with an inconclusive call do not appear. Entries that show only a call come without a potency. A number with no mark means an inactive call. Calls of active or inactive are those of the source. Calls come from the whole dose curve; as a rule, active = well fitted cell-killing curve with a large enough effect in the repeat runs; inconclusive = weak or mixed curves, or effect the other way; inactive = flat fitted curve, though single readings scatter.
# Key:
# [1] = cAMP Responsive Elements (CRE) small molecule antagonists, cell-based qHTS assay: qHTS cell viability counter screen (AID 2060913); note: nearly all actives have a fitted effect of over 40% in size
# Summary of the method: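 Viability of NKH477-stimulated (0.25 uM final) CRE-bla HEK293T cells is measured by CellTiter-Glo luminescence following 3 hrs compound exposure at 37 C.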
# [2] = cAMP Responsive Elements (CRE) small molecule agonists, cell-based qHTS assay: qHTS cell viability counter screen (AID 2060914);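 note: viability read after 3 h of compound exposure; nearly all actives have a fitted effect of over 50% in size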
# Summary of the method: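 Cells are seeded and incubated 18 h, treated with compounds in DMSO for 3 h, read for the bla reporter, then given CellTiter-Glo; luminescence is measured after 30 min at room temperature.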
# Potency is the fitted concentration of half-maximal effect.
Compound,Potency [1],Potency [2],"viability change, negative = cytotoxic [1]","activity change, negative = cytotoxicity [2]"
Cc1cc(CCN2CCN(c3nsc4ccccc34)CC2)cc2c1NC(=O)CC2(C)C,68.6 µM (active),68.6 µM (active),,
CCCCCCCCCOC(C)=O,inactive,inactive,,
CCCCc1ncc(/C=C(\Cc2cccs2)C(=O)O)n1Cc1ccc(C(=O)O)cc1,inactive,inactive,,
O=C(CCN1CCN2CCCC2C1)N1c2ccccc2Sc2ccc(Cl)cc21 (configuration not stated),,,0.501% [at 18.9 µM],5.15% [at 18.9 µM]
CC1(C)S[C@@H]2[C@H](NC(=O)[C@H](N)c3ccccc3)C(=O)N2[C@H]1C(=O)O,inactive,inactive,,
C/C=C(\C)C=O,inactive,inactive,,
Cc1ccccc1OCC1CO1 (configuration not stated),inactive,inactive,,
NC(=O)/N=N/C(N)=O,inactive,inactive,,
O=C=Nc1ccc(Cc2ccc(N=C=O)cc2)cc1,inactive,inactive,,
CC(C)(C)NCC(O)c1ccc(O)c(CO)c1 (configuration not stated),inactive,inactive,,
CCOc1ccc(NC(N)=O)cc1,inactive,inactive,,
CCC1(c2ccccc2)C(=O)NCNC1=O,inactive,inactive,,
FC(F)(F)c1ccccc1Cl,inactive,inactive,,
CC(CC=O)CC(C)(C)C (configuration not stated),inactive,inactive,,
C=CC(=O)O,inactive,inactive,,
CCOc1ccc(NC(C)=O)cc1N,inactive,inactive,,
CCCCCCCCCCCC(=O)OCC(O)CO (configuration not stated),inactive,inactive,,
O=C(O)c1ccc(OCCN2CCCCC2)cc1,inactive,inactive,,
O=C=Nc1ccc(Cl)c(Cl)c1,inactive,inactive,,
CC(O)Cn1cnc2c1c(=O)n(C)c(=O)n2C (configuration not stated),inactive,inactive,,
CCOC(=O)C(F)(F)F,inactive,inactive,,
CC(C(=O)O)c1ccc(C(=O)c2ccccc2)s1 (configuration not stated),inactive,inactive,,
CCC(C)c1cc([N+](=O)[O-])cc([N+](=O)[O-])c1OC(=O)OC(C)C (configuration not stated),inactive,inactive,,
C1COCO1,inactive,inactive,,

Compound,Potency [1],Potency [2],"viability change, negative = cytotoxic [1]","activity change, negative = cytotoxicity [2]"
CN(C)Cc1cc(C(C)(C)C)c(O)c(C(C)(C)C)c1,inactive,inactive,,
C1CC(COCC2CO2)CCC1COCC1CO1 (configuration not stated),inactive,inactive,,
CCO[Si](OCC)(OCC)OCC,inactive,inactive,,
Cc1cc(S(=O)(=O)O)c(N)cc1Cl,inactive,inactive,,
CC(C)C(=O)OC(=O)C(C)C,inactive,inactive,,
C[n+]1cc2c3c(ccc2c2ccc4cc5c(cc4c21)OCO5)OCO3,3.66 µM (active),3.26 µM (active),,
CCCCc1ccc(Cl)cc1,inactive,inactive,,
CCCCCCC1CCC(=O)O1 (configuration not stated),inactive,inactive,,
C=C[Si](C)(C)Cl,,,-0.015% [at 8.39 µM],-1.19% [at 8.39 µM]
CCC(C)C(=O)OCCc1ccccc1 (configuration not stated),inactive,inactive,,
CC(=O)OC/C=C(C)/C=C/C=C(C)/C=C/C1=C(C)CCCC1(C)C,inactive,inactive,,
CC(C)(C)c1ccccc1,inactive,inactive,,
CC1(C)C(=O)N(CO)C(=O)N1CO,inactive,inactive,,
O=C(O)c1ccccc1C(=O)Nc1ccc(S(=O)(=O)Nc2nccs2)cc1,inactive,inactive,,
C1CCCNCCC1,inactive,inactive,,
CC(=O)N[C@@H](CO)C(=O)N[C@@H](CC(=O)O)C(=O)N[C@@H](CCCCN)C(=O)N1CCC[C@H]1C(=O)O,inactive,inactive,,
c1ccc(CCc2ccccc2)cc1,inactive,inactive,,
O=C(O)CCCc1c[nH]c2ccccc12,inactive,inactive,,
Cc1c(C)c([N+](=O)[O-])c(C(C)(C)C)c([N+](=O)[O-])c1C,inactive,inactive,,
N#Cc1nc(Cl)c(Cl)c(Cl)c1Cl,inactive,inactive,,
CCCc1nc(C)c2c(=O)[nH]c(-c3cc(S(=O)(=O)N4CCN(CC)CC4)ccc3OCC)nn12,inactive,inactive,,
CC(C)(O)CCC(C)(C)O,inactive,inactive,,
C/C=C(\C)C(=O)OCc1ccccc1,inactive,inactive,,
CCO[Si](C)(OCC)OCC,inactive,inactive,,

Compound,Potency [1],Potency [2],"viability change, negative = cytotoxic [1]","activity change, negative = cytotoxicity [2]"
C[C@]12CC[C@@H]3c4ccc(O)cc4C[C@@H](CCCCCCCCCS(=O)CCCC(F)(F)C(F)(F)F)[C@H]3[C@@H]1CC[C@@H]2O (some centres not stated),inactive,inactive,,
CCCCOCCOC(=O)c1ccccc1C(=O)OCCOCCCC,inactive,inactive,,
Clc1cccc(C(c2ccc3nc[nH]c3c2)n2ccnc2)c1 (configuration not stated),inactive,inactive,,
CCCOC(=O)c1ccc(N)cc1,inactive,inactive,,
CCCCCCCCCCCC(=O)N(CC)CC,inactive,inactive,,
C=CC(=O)OCCCl,inactive,inactive,,
CC(CCC(=O)O)(c1ccc(O)cc1)c1ccc(O)cc1,inactive,inactive,,
CC(C)=CCC/C(C)=C/CC/C(C)=C/CCC(=O)OC/C=C(\C)CCC=C(C)C,inactive,inactive,,
COC(=O)/C=C(\C)CCC=C(C)C,inactive,inactive,,
CCCCCCCC=O,inactive,inactive,,
O=C(O)Cc1cc(I)c(Oc2cc(I)c(O)c(I)c2)c(I)c1,inactive,inactive,,
O=C(O)CCSSCCC(=O)O,inactive,inactive,,
CC(C)OC(=O)C(O)(CC(=O)O)CC(=O)O,inactive,inactive,,
CC/C(C)=N/O,inactive,inactive,,
C1=CCCC1,inactive,inactive,,
Nc1ccccc1S(=O)(=O)c1ccccc1,inactive,inactive,,
CC(=O)Nc1ccccc1O,inactive,inactive,,
COCCO,inactive,inactive,,
O=C1c2cccc3c2[C@H](CCC3)CN1[C@@H]1CN2CCC1CC2,inactive,inactive,,
C[C@H](N)[C@H](O)c1cccc(O)c1,inactive,inactive,,
CCCCC(CC)COC(=O)c1ccccc1 (configuration not stated),inactive,inactive,,
C=C(C)C(=O)OCC(CC)(COC(=O)C(=C)C)COC(=O)C(=C)C,inactive,inactive,,
O=C(CC(C(=O)OC1CCCCC1)S(=O)(=O)O)OC1CCCCC1 (configuration not stated),inactive,inactive,,
O=S(=O)(O)c1ccc(Cl)cc1,inactive,inactive,,

Compound,Potency [1],Potency [2],"viability change, negative = cytotoxic [1]","activity change, negative = cytotoxicity [2]"
O=[Si]=O,inactive,inactive,,
NCCNCCN,inactive,inactive,,
CC1=C(/C=C/C(C)=C/C=C/C(C)=C\C=O)C(C)(C)CCC1,inactive,inactive,,
CC(=O)c1ccc(Cl)c(Cl)c1Cl,inactive,inactive,,
C[C@]12C=CC(=O)C=C1CC[C@@H]1[C@@H]2C(=O)C[C@@]2(C)[C@H]1CC[C@]2(O)C(=O)CO,inactive,inactive,,
Nc1ncnc2c1ncn2Cc1c(F)cccc1Cl,inactive,inactive,,
COc1ccc(C(=O)c2cccc(O)c2)c(OC)c1,inactive,inactive,,
CCCOC(=O)c1ccccc1,inactive,inactive,,
O=C(O)C(O)[C@H](O)[C@@H](O)[C@H](O)[C@H](O)CO (some centres not stated),inactive,inactive,,
COC(=O)c1cc(S(N)(=O)=O)ccc1OC,inactive,inactive,,
CC(O)CO (configuration not stated),inactive,inactive,,
CC(C)Nc1nc(N)nc(Cl)n1,inactive,inactive,,
CCCCNC(N)=O,inactive,inactive,,
OCCCCCO,inactive,inactive,,
CN1C(CSCC(F)(F)F)Nc2cc(Cl)c(S(N)(=O)=O)cc2S1(=O)=O (configuration not stated),inactive,inactive,,
c1ccc2c(c1)ccc1cc3c(ccc4ccccc43)cc12,inactive,inactive,,
CCC(=O)CC(C)CC (configuration not stated),,,-1.01% [at 0.349 µM],6.36% [at 0.349 µM]
CCCCCCCCOC(=O)CCCCCCCCC(=O)OCCCCCCCC,inactive,inactive,,
CC1(N)CCC(C(C)(C)N)CC1 (configuration not stated),inactive,inactive,,
CCN(CC)CCSC(=O)C(c1ccccc1)c1ccccc1,inactive,inactive,,
O=c1[nH]cnc2nc[nH]c12,inactive,inactive,,
CC(C)(C)C(=O)NCCCC(=O)O,inactive,inactive,,
Cc1ncc([C@@H](CCCCCCc2ccc3c(n2)NCCC3)CC(=O)O)cn1,inactive,inactive,,
CC(CO)Oc1ccccc1 (configuration not stated),inactive,inactive,,

Compound,Potency [1],Potency [2],"viability change, negative = cytotoxic [1]","activity change, negative = cytotoxicity [2]"
Oc1ccc(C(O)CNCCCCCCNCC(O)c2ccc(O)c(O)c2)cc1O (configuration not stated),inactive,inactive,,
CC(=O)N(CC(O)CN(C(C)=O)c1c(I)c(C(=O)NCC(O)CO)c(I)c(C(=O)NCC(O)CO)c1I)c1c(I)c(C(=O)NCC(O)CO)c(I)c(C(=O)NCC(O)CO)c1I (configuration not stated),inactive,inactive,,
CC(=O)Nc1ccc(N)cc1,inactive,inactive,,
CCc1cccc2c3c([nH]c12)C(CC)(CC(=O)O)OCC3 (configuration not stated),inactive,inactive,,
Cc1ccccc1C(=O)Nc1ccc(C(=O)N2CCCC(O)c3cc(Cl)ccc32)c(C)c1 (configuration not stated),inactive,inactive,,
COC(=O)c1ccccc1Cl,inactive,inactive,,
O=C(NCc1ncc(C(F)(F)F)cc1Cl)c1c(Cl)cccc1Cl,inactive,inactive,,
FC(F)(F)C(Cl)Br (configuration not stated),inactive,inactive,,
Clc1ccccc1CN1CCc2sccc2C1,inactive,inactive,,
CC(=O)Nc1ncc([N+](=O)[O-])s1,inactive,inactive,,
CCCCCCC(C)(C)C(=O)O,inactive,inactive,,
C#C[C@]1(OC(C)=O)CC[C@H]2[C@@H]3CCC4=C/C(=N/O)CC[C@@H]4[C@H]3CC[C@@]21CC,inactive,inactive,,
Cc1cc(OCCOCC[N+](C)(C)Cc2ccccc2)ccc1C(C)(C)CC(C)(C)C,54.2 µM (active) and 29.8 µM (active),60.8 µM (active) and 26.6 µM (active),,
N#Cc1cc2ccccc2c2ccccc12,inactive,inactive,,
O=C(C(Cl)Cl)N1CCOC12CCCCC2,inactive,inactive,,
Clc1cc(Cl)cc(Cl)c1,inactive,inactive,,
C1CCN2C[C@@H]3C[C@@H](CN4CCCC[C@@H]34)[C@H]2C1,inactive,inactive,,
CC(C)(CO)CO,inactive,inactive,,
CN(C)C(=N)N=C(N)N,inactive,inactive,,
CCOC(=O)c1c(N)sc2c1CCN(Cc1ccccc1)C2,inactive,inactive,,
